Screening data from PubChem.
Shown are actives, neighbours in structure and some others; about 1.2% of the full set was active somewhere.
TrxR1 substrate = qHTS Assay for Substrates of Mammalian Selenoprotein Thioredoxin Reductase 1 (TrxR1): qHTS; Potency, µM (doses to about 114 µM), for inactives: at the top dose activity change, negative = substrate turnover; Thioredoxin reductase 1, cytoplasmic (Rattus norvegicus), O89049; purified TrxR1 substrate turnover, NADPH consumption readout; 0.01% of 390,000 active; note: nearly all actives have a fitted effect of over 50% in size
Target sequence (O89049 whole entry, looked up): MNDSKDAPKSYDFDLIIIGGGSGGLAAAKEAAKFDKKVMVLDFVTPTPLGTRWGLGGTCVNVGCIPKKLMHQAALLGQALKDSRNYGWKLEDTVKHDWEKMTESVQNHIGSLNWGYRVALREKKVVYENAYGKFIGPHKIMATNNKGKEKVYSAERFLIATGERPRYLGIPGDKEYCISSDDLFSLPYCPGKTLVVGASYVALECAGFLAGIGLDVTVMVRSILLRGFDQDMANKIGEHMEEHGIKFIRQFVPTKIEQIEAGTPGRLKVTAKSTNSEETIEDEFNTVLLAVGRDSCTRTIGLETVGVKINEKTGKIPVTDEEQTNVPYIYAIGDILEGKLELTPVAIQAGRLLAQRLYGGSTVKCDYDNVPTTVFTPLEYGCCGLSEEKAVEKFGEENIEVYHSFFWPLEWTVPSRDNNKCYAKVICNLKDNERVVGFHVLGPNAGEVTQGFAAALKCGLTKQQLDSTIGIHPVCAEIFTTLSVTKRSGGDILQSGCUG
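Rat TrxR1, dispensed at 90 nM, was prereduced with 400 uM NADPH (final) for 5 min at ~22 deg C, then incubated with compound 15 min before 400 uM selenite. A first-read NADPH fluorescence drop versus no-compound background flagged substrates.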
NPSR antagonist = qHTS Assay for Antagonists of the Neuropeptide S Receptor: cAMP Signal Transduction. CHO-NPSR cells, cAMP TR-FRET, antagonist mode. Potency, µM (top dose mostly 38.3 µM), inactives show at the highest dose activity change, negative = inhibition, hits mostly inhibitors. 1% of 220,000 active. AID 1461, 2008; note: nearly all actives have a fitted effect of over 50% in size
rTrxR1 inhibitor = qHTS Assay for Inhibitors of Mammalian Selenoprotein Thioredoxin Reductase 1 (TrxR1): qHTS; Thioredoxin reductase 1, cytoplasmic (Rattus norvegicus), O89049; recombinant rTrxR1, NADPH fluorescence consumption, selenite substrate; Potency, µM (series often up to 114 µM), inactives show top-dose activity change, negative = inhibition, most hits filed as inhibitors; 1% of 390,000 active; note: nearly all actives have a fitted effect of over 65% in size
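Rat TrxR1 (90 nM in the dispensed reagent) was pre-reduced with 400 uM NADPH for 5 min at room temperature, then incubated with compound for 15 min. After 400 uM selenite was added, NADPH fluorescence (Ex 340/Em 450 nm) was followed for 8 min.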
GALK inhibitor = qHTS Assay for Inhibitors of Human Galactokinase (GALK); P51570; Purified GALK, Kinase-Glo residual ATP luminescence; Potency, µM (series often up to 57.5 µM), without a hit: top-dose activity change, negative = inhibition, usual class: inhibitors; 0.007% of 270,000 active; AID 1868, 2009
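Kinase-Glo Plus luminescence measured ATP left after a 1 h room-temperature reaction. The reaction used 5 nM GALK, 100 uM galactose and 35 uM ATP at pH 8.0 (20 mM HEPES, 5 mM MgCl2, 60 mM NaCl, 1 mM DTT, 0.01% BSA).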
An asterisk follows results filed as active; ? = inconclusive; nt = no result shown; ! = not confirmed by another sample; [ ] = dose if it differs, or a comment. Calls come from the whole dose curve; as a rule, active = well fitted curve in the direction sought with a large enough effect; inconclusive = small, poorly fitted or top-dose-only effect, or another doubt; inactive = no such curve, though single readings can be large; an effect the other way counts as inactive or inconclusive. % is set by controls: 0 for no effect and ±100 for the full control effect; potency is the fitted concentration of half-maximal effect.

SMILES	TrxR1 substrate	NPSR antagonist	rTrxR1 inhibitor	GALK inhibitor
COc1ccccc1-n1c(SCC(=O)NC(C)(C)C)nnc1-c1ccco1	5.8%	0.3%[46.1 µM]	8.91µM*	0.3%
COc1ccc(NS(=O)(=O)c2ccc3c(c2)[C@H]2C=CC[C@H]2[C@@H](c2ccc(C(=O)O)cc2)N3)cc1	-0.4%	nt	?	-1.5%
Nc1nc(=S)[nH]c2n[nH]nc12	-2.5%	nt	-10.3%	nt
CCN(CC)c1ccc2c(c1)oc(=O)c1c(Cl)cc(=O)oc12	3.7%	3.98µM*	35.5µM*	-12.6%
O=C(CCN1C(=O)/C(=C\c2ccco2)SC1=S)Nc1ccc(C(=O)O)c(O)c1	-4.8%	nt	39.8µM*	-0.2%
O=S(=O)(NC(=S)NC1CCCCC1)c1cccs1	11.9%[57.1 µM]	-4.4%	?	-0.4%
CCOc1ccc(CC(=O)C2C(=O)CCCC2=O)cc1OCC	3.2%[57.1 µM]	-9.2%[46.1 µM]	28.2µM*	-1.2%
CCC(=O)N1CCN(c2ccc(NC(=O)c3ccc([N+](=O)[O-])o3)cc2Cl)CC1	-6.5%	5.01µM*	-4.2%	1.1%
O=C(c1ccc2c(c1)OCO2)n1nnc2ccccc21	nt	0.2%[46.1 µM]	nt	-0.3%
Cc1c(Cl)cccc1NC(=O)c1ccc2c(c1)CCCN2S(C)(=O)=O	-2.0%	nt	23.3%	nt
COc1ccc(OC)c(NC(=O)c2c(NCc3ccc(C)o3)sc3c2CCCCC3)c1	3.4%[57.1 µM]	nt	14.1µM*	nt
Nc1ccc(N2CCCCC2)c2nonc12	50.1µM*	19.0%	?	6.8%
COc1cccc(CN(C(=O)/C=C/c2ccco2)C2CCS(=O)(=O)C2)c1 (stereo unspecified)	1.6%	nt	12.6µM*	-5.2%
Cc1sc2nc(C(C)C)nc(SCC(=O)N3CCN(C(=O)c4ccco4)CC3)c2c1C	-0.2%[57.1 µM]	-19.7%[46.1 µM]	15.8µM*	-6.1%
C#CCOCCOCCOCCNc1nc(N2CCN(C(=O)CCCCCCCCCCNC(=O)Cn3cc(CCCCCN)nn3)CC2)nc(N2CCN(C(=O)CCCCCCCCCCNC(=O)Cn3cc(CCCCCN)nn3)CC2)n1	4.2%	nt	11.2µM*	nt
Cc1cc(C(=O)O)cc(S(=O)(=O)Nc2ccccc2C(=O)NC(C)c2ccccc2)c1C (stereo unspecified)	13.0%	nt	22.2%	-5.8%
O=C(CN1CCCCC1)Nc1c2c(nc3ccccc13)N(c1ccccc1)CC2	26.1%	7.94µM*	14.2%	10.2%
O=C(COc1ccc([N+](=O)[O-])cc1)Nc1nc2c(s1)CCCC2	-8.9%	nt	5.0%	nt
O=C(N/N=C/C=C/c1ccco1)c1cccnc1	-11.5%	-7.5%[46.1 µM]	5.62µM*	-2.1%
COc1ccc(/C=C(\C#N)c2nc3ccccc3n2C)c(OC)c1	-7.2%	nt	-4.5%	nt
CC1(C)Cc2noc(N)c2C(C)(C)N1O	4.0%	4.1%[46.1 µM]	1.58µM*	-2.3%
O=C(c1ccccc1)n1c(=O)cc[nH]c1=O	13.2%[57.1 µM]	nt	32.2%[57.1 µM]	nt
O=C(NC1CCCCC1)[C@@H]1CC=C[C@@H]2CCN(Cc3ccc(Cl)c(Cl)c3)C(=O)[C@@H]21	-6.1%	nt	11.5%	nt
O=C(Nc1ncc([N+](=O)[O-])s1)c1cccc([N+](=O)[O-])c1	-5.3%[57.1 µM]	5.01µM*	38.6%[0.0914 µM]	0.5%
O=C(NC(=S)Nc1cccc2c(O)cccc12)c1ccco1	5.6%	nt	-32.0%	6.3%
SMILES	TrxR1 substrate	NPSR antagonist	rTrxR1 inhibitor	GALK inhibitor
O=C(NCc1ccco1)C1Cc2ccccc2CN1S(=O)(=O)c1ccccc1F (stereo unspecified)	-0.5%	nt	15.8µM*	nt
O=c1[nH]c(Nc2ccc(F)cc2)cc2ccccc12	32.3%	-11.6%[46.1 µM]	11.2µM*	-1.9%
COCCCNC(=O)c1c(NC(=O)c2nc(S(C)(=O)=O)ncc2Cl)sc2c1CCCC2	6.2%	nt	1.78µM*	nt
CC(=O)NN1C(=O)/C(=C/c2ccc(Br)o2)SC1=S	-6.1%[57.1 µM]	-15.1%[46.1 µM]	25.1µM*	-1.4%
Cc1ccc(C(C)C)c(OCC(=O)NCC2(N3CCOCC3)CCCCC2)c1	-3.4%	nt	10.9%	nt
O=[N+]([O-])c1ccc(Nc2nc(NCCN3CCOCC3)nc(Nc3ccc(I)cc3)n2)cc1	-4.1%[0.0914 µM]	nt	-8.5%	nt
CC1=C/C(=N\OS(=O)(=O)c2ccccc2)C(C)=CC1=O	-4.8%	2.51µM*	?	0.6%
COc1cc2c(cc1OC)/C(=C/c1ccc(N(C)C)cc1)C=C2	-10.5%	nt	-13.7%	nt
c1ccc2nccnc2c1	-3.7%	nt	?	nt
N=c1c2c(-c3ccccc3)c(-c3ccccc3)n(Cc3ccccc3)c2ncn1CCCn1ccnc1	0.4%	?	-3.5%	2.3%
CN(Cc1ccccc1)C(=O)c1nc[nH]c1C(=O)N1CCc2ccccc2C1	0.7%	nt	39.8µM*	nt
COc1ccccc1N1CCN(Cc2nc(-c3cc(OC)c(OC)c(OC)c3)no2)CC1	-11.4%	nt	?	nt
CCOC(=O)COc1c(Cl)cc(/C=C2\N=C(C)OC2=O)cc1OC	7.7%[57.1 µM]	nt	14.1µM*	nt
CCOc1cc(C2c3c(n[nH]c3C)C(=O)N2c2ccc(C)cc2)ccc1O (stereo unspecified)	0.7%	-1.7%[46.1 µM]	?	-3.4%
C=C1CC(Cn2cc(Br)c(=O)[nH]c2=O)(c2ccc(-c3ccccc3)cc2)OC1=O (stereo unspecified)	-1.1%	nt	7.08µM*	nt
CC(=O)n1cc(N(C(=O)CCl)c2ccc(C)cc2)c2ccccc21	-3.4%	?	2µM*	-14.4%
COC(=O)c1c(-c2cccs2)csc1NC(=O)c1ccc(C(C)(C)C)cc1	12.8%	nt	23.1%	nt
CCc1ccc(CNC(=O)c2ccc(CS(=O)(=O)Cc3ccccc3C)o2)cc1	5.8%[57.1 µM]	nt	17.2%[57.1 µM]	nt
O=C1S/C(=C/c2ccc(N3CCOCC3)o2)C(=O)N1Cc1c(F)cccc1Cl	-9.9%	?	8.91µM*	-1.8%
CCOC(=O)c1oc2ccccc2c1NC(=O)c1ccco1	-2.3%	nt	5.2%	-4.3%
CCOc1ccc(C(=O)NN2C(=O)C3C4C=CC(O4)C3C2=O)cc1 (stereo unspecified)	3.5%	-5.4%[46.1 µM]	20µM*	-2.0%
COc1ccccc1N1CCN(Cc2ccc(OC)c(OC)c2OC)CC1	-3.5%	5.5%[46.1 µM]	-5.9%	2.0%
C=C1C=C(C)n2ncc(C(=O)Nc3cccc4cnccc34)c2N1	2.1%	nt	15.4%	nt
CCCN1C(=O)c2ccccc2NC1c1ccc(OC)c(COc2ccc([N+](=O)[O-])c(C)c2)c1 (stereo unspecified)	-7.7%	nt	5.8%	nt
CCOC(=O)c1cnc(-n2nc(C)cc2C)nc1Nc1ccc(C)cc1	3.7%	1.26µM*	23.8%	0.8%
CCOC(=O)c1c(SCCN2CCCC2)n(-c2ccccc2)c(=S)n(-c2ccccc2)c1=O	3.7%	nt	31.6µM*	nt
CC(=O)c1ccc2noc(-c3ccc(C)cc3)c2c1	8.1%	-23.7%	7.08µM*	-1.1%
O=C1C(SCCO)=C(SCCO)C(=O)c2ccccc21	10µM*	12.6µM*	15.8µM*	nt
Cc1nn(C)c2c1c(-c1ccccc1)cc(=O)n2Cc1ccccc1C#N	6.1%[57.1 µM]	nt	13.7%[57.1 µM]	nt
